This is an account of results in PubChem BioAssay AID372 (MTDP, 2006).

About 770 (0.77%) of roughly 100,000 compounds were called active. Shown is part of a subset that was picked to be rich in actives. Unmarked numbers belong to inactive results. No stated cut-off is given here; in the data, active means inhibition above about 50%; inactive means the rest.

As usually defined, the inhibition is the drop in the measured response relative to a control, in per cent.

The assay concerns the target Gag-Pol polyprotein (Human immunodeficiency virus type 1 group M subtype B (isolate HXB2)) (UniProt P04585). In words: RNase H inhibition, HIV 1 Gag Pol polyprotein, FRET biochemical assay, screening (AID 372). Particulars: HIV-1 RT RNase H, FRET RNA/DNA substrate fluorescence; at 10 µM; active compounds read high.
For the compound `O=C(N/N=C/c1ccc(O)cc1O)c1cc(Br)cc(Br)c1O`, the inhibition is 12%.
With `O=C1NC(=S)N(c2cccc(Cl)c2Cl)C(=O)/C1=C/c1ccco1` the figure was 58% (active); with `Cc1ccc(C2=C/C(=C\c3cc([N+](=O)[O-])ccc3Cl)C(=O)O2)cc1`, 43%.
Regarding `Cc1ccc(-n2c(C)cc(/C=C3/SC(=S)NC3=O)c2C)cc1`, the inhibition was 5%.
With `CC1=C(C(=O)Nc2ccc(Br)cc2)C(c2ccc(C)cc2)NC(=S)N1` (stereo not drawn) the figure was 57% (active); with `N#CC1=C(N)OC2=C(C(=O)CC(c3ccccc3)C2)C1c1cccc(F)c1` (stereo not drawn), 11%; with `O=C1C=CC(=NS(=O)(=O)c2ccc(Cl)cc2)C=C1`, 28%.
The figure for `C=CCc1ccc(OCCCOc2c(Cl)cccc2Cl)c(OC)c1` is 42%; for `COc1cc(/C=C2\C(=O)N(c3ccc(S(N)(=O)=O)cc3)N=C2C)ccc1OCc1ccccc1` it is 53% (active); for `O=C1NC(=O)c2ccc3c4c(ccc1c24)CC3` it is 2%.
Turning to `c1ccc(-c2ccc(Oc3cc(-n4cccn4)ncn3)cc2)cc1`, the inhibition is 11%.
`CC1CCN(Cc2c(O)ccc3c(=O)c(-c4ccc(Cl)cc4)coc23)CC1`: the inhibition was 0%.
With `CCCOC(=O)c1ccc(NC(=O)c2cccc([N+](=O)[O-])c2)cc1`, the inhibition was 17%.
Turning to `O=C(COc1ccc(Cl)cc1Cl)n1cc([N+](=O)[O-])cn1`, the inhibition was 6%.
The figure for `CCN(CC)c1ccc(N=Cc2c[nH]c3ccccc23)cc1` is 4%.
The figure for `COc1ccc(C(N)=CC(=O)C(C)(C)C)cc1` is 7%; for `Cc1ccc(-c2n[nH]c(=S)n2/N=C/c2ccc(O)cc2O)cc1` it is 8%.
The figure for `CCOC(=O)Cc1csc(NC(=O)COc2c(C)cccc2C)n1` is 5%; for `Cc1ccc(C)n1-c1ccc(OCC(=O)O)cc1` it is 54% (active); for `O=C1N=c2ccccc2=C1c1sc(=S)n(-c2ccc(Cl)cc2)c1O` it is 0%.
For `O=C(/C=C/c1ccccc1)C1=C(O)C(=O)N(c2ccccc2)C1c1cccc([N+](=O)[O-])c1` (stereo not drawn), the inhibition is 10%.
The figure for `O=C(Nc1ccc(Cl)c(-c2nc3ccccc3o2)c1)c1cccc(Br)c1` is 1%; for `COc1ccc(C)cc1NC(=O)C(=O)NCc1ccncc1` it is 55% (active).
As to `CCOc1cc(C(=O)Nc2ccc(NC(=O)c3cc4ccccc4o3)c(OC)c2)cc(OCC)c1OCC`, the inhibition was 11%.
For the compound `COc1ccc(C(N)=O)cc1NC(=O)c1cccs1`, the inhibition was 0%.
The figure for `COc1ccc(Cl)cc1NC(=O)c1cc(-c2ccccc2)nc2ccccc12` is 0%; for `COc1ccc([N+](=O)[O-])cc1-c1ccc(/C=C(\C#N)c2nc3ccc(C)cc3[nH]2)o1` it is 34%; for `O=C(CSc1nc2ccc(N3C(=O)c4ccccc4C3=O)cc2s1)c1ccc(F)cc1` it is 43%.
The figure for `COc1ccc(/C=C/C(=O)NC(=S)Nc2ccc(S(=O)(=O)N=C(N)N)cc2)cc1` is 57% (active); for `Cc1cc(C)nc(/N=C(/N)Nc2ccc(C(=O)O)cc2)n1` it is 3%; for `O=C(N/N=C/c1ccc(OC2CSC2)cc1)c1ccccc1` it is 6%.
The figure for `CC(C(=O)N1CCOCC1)N1C(=O)c2cccc3cccc(c23)C1=O` (stereo not drawn) is 19%.
Regarding `O=C(NC(=S)Nc1cccc(-c2nc3ncccc3o2)c1)c1cccc(Cl)c1`, the inhibition was 23%.
The figure for `N#C/C(=C\c1ccc(Sc2ccccc2)o1)c1ccccc1` is 52% (active); for `COc1ccc(-n2nc3cc(C)c(NC(=O)c4ccc(-c5cccc([N+](=O)[O-])c5)o4)cc3n2)cc1` it is 42%.
As to `Clc1cc(-c2ccccc2)nc(-c2ccccc2)n1`, the inhibition was 24%.
The figure for `COc1cc(Br)ccc1OCC(=O)N=Nc1c(O)n(C)c2c(C)cccc12` is 52% (active); for `CCC(C(=O)Nc1nc(-c2ccccc2)c(C)s1)c1ccccc1` (stereo not drawn) it is 10%.
The figure for `O=C(Nc1ccc([N+](=O)[O-])cc1)c1ccc(-c2ccc(Cl)c(Cl)c2)o1` is 50% (active).
`Cc1ccc2nc(-c3ccc(C)c(NC(=S)NC(=O)c4cccc(Br)c4)c3)oc2c1`: the inhibition was 22%.
For the compound `Cc1ccc(C)n1-c1ccccc1C(=O)O`, the inhibition was 15%.
The figure for `COc1ccc(Br)cc1CNC12CC3CC(CC(C3)C1)C2` is 6%; for `COc1ccc(Cl)cc1S(=O)(=O)Oc1ccc(OCc2ccccc2)cc1` it is 53% (active).
With `COc1ccc(C2CC(=O)N(CCCN(C)C)C2)cc1` (stereo not drawn) the figure was 2%.
The figure for `O=C1NC(=Nc2cccc(Cl)c2Cl)S/C1=C\c1ccccc1` is 12%.
On to `CCOC(=O)C1=C(C)N=c2s/c(=C\c3ccc(-c4ccc(Cl)cc4Cl)o3)c(=O)n2C1c1ccc(OC)cc1` (stereo not drawn), for which the inhibition was 12%.
With `CCc1ccc(C2=NN(c3ccccc3)C(c3cn(-c4ccccc4)nc3-c3cccnc3)C2)cc1` (stereo not drawn) the figure was 20%; with `CC(=O)Oc1ccc(-c2cccc(C(=O)OC(C)C)c2)cc1`, 9%.
Regarding `C=CCc1ccc(OCCOc2cccc(/C=C3\SC(=S)N(CC)C3=O)c2)c(OC)c1`, the inhibition was 26%.
With `COc1cc(/C=C2/SC(N)=NC2=O)ccc1OCc1ccccc1[N+](=O)[O-]` the figure was 39%.
With `CC1=NN(c2ccc(S(N)(=O)=O)cc2)C(=O)/C1=C\c1cccc([N+](=O)[O-])c1` the figure was 12%.
The figure for `Cc1ccc(C)n1-c1ccc(C(=O)O)c(Cl)c1` is 16%; for `Cc1ccc(C(=O)c2cccc(C(=O)c3ccc(C)c(C)c3)c2)cc1C` it is 8%.
Regarding `O=C(Nc1cc(NC(=O)c2cc(Cl)ccc2Cl)ccc1Cl)c1ccccc1`, the inhibition is 20%.
On to `Clc1ccc(Oc2sc(Nc3cccc(Cl)c3)nc2-c2ccccc2)cc1`, for which the inhibition is 21%.
With `COc1ccc(Nc2nc(-c3cc4cc(OC)ccc4oc3=O)cs2)cc1` the figure was 13%; with `Cc1cc(/C=C(\C#N)C(=O)Nc2ccccc2)c(C)n1-c1sc2c(c1C#N)CCCC2`, 15%; with `COc1ccc(/C=C/C(=O)Nc2ccc(I)cc2)cc1OC`, 16%.
With `COc1ccccc1NC(=O)Nc1nnc(-c2ccccc2SCc2ccc(F)cc2)s1` the figure was 10%.
The figure for `O=C(Nc1ccc(F)cc1)Nc1nnc(CSCc2ccccc2Cl)s1` is 23%; for `COc1ccc(OC(C)C(=O)Nc2ccc(F)cc2)cc1` (stereo not drawn) it is 0%; for `O=C(Nc1ccc2nn(-c3cccc([N+](=O)[O-])c3)nc2c1)c1ccccc1` it is 22%.
Take `COc1ccc(/C=C2/SC(=S)N(C)C2=O)cc1O`: the inhibition is 43%.
The figure for `Cc1cc(OC(C)C)c2c(-c3ccccc3)cc(=O)oc2c1` is 50% (active); for `Cc1ccc(N=C2NC(=O)/C(=C\c3ccc(C)o3)S2)cc1` it is 52% (active).
Take `CCOC(=O)CC1(c2ccccc2)SC(NC(C)=O)=NN1C(C)=O` (stereo not drawn): the inhibition was 0%.
With `Cc1ccc([N+](=O)[O-])cc1S(=O)(=O)n1cnc2ccccc21` the figure was 22%; with `CCOc1cccc2c1N(C(=O)c1ccccc1)C(C)(C)C(=S)C2=C1SC(C(=O)OC)=C(C(=O)OC)S1`, 45%.
The figure for `O=C1/C(=C/c2cccc(O)c2)SC(=S)N1c1cccc(Cl)c1` is 19%.
The figure for `Cc1cc(S(=O)(=O)Oc2ccc3ccccc3c2)c(Cl)cc1Cl` is 42%; for `O=C(Nc1ccc2oc(-c3cccc(I)c3)nc2c1)c1ccc2c(c1)OCCO2` it is 56% (active); for `CCOC(=O)c1ccc(-c2ccc(/C=C3\C(=O)N(c4ccc(S(N)(=O)=O)cc4)N=C3C)o2)cc1` it is 36%.
In the case of `Cc1ccc(/C=C2/SC(=S)N(CCC(=O)Nc3ccc(Br)cc3)C2=O)cc1`, the inhibition was 0%.
The figure for `S=C(NCc1ccccc1)N/N=C/c1ccco1` is 22%.
With `O=C(Nc1ccc2oc(-c3ccc(F)cc3)nc2c1)c1cc(Br)ccc1Cl` the figure was 2%; with `O=C(Cn1cc(/C=C2/C(=O)NC(=S)N(c3ccccc3)C2=O)c2ccccc21)Nc1ccccc1`, 53% (active).
With `COc1cc(NC(=O)c2cccc(Br)c2)ccc1NC(=O)c1cc2ccccc2o1` the figure was 51% (active); with `COc1ccc(C=Nc2ccc(C)c(F)c2)cc1OC`, 6%; with `CN1C(=O)/C(=C\c2cccc(OCc3ccc(Cl)cc3Cl)c2)SC1=S`, 11%.
As to `Cc1cc(C)c2oc(-c3ccc(C)c(NC(=O)c4cccs4)c3)nc2c1`, the inhibition is 15%.
For `Cc1cccc(NC(=O)Nc2ccc(-c3nc4ccccc4s3)cc2)c1`, the inhibition is 50% (active).
With `O=C(Nc1ccc(Cl)c(-c2nc3ccccc3s2)c1)c1ccccc1F` the figure was 14%; with `O=C(N/N=C/c1ccc(O)c(Br)c1)c1cccc(Br)c1`, 0%.
With `O=C1c2ccccc2NC(c2ccccc2F)N1c1ccc(Cl)cc1` (stereo not drawn) the figure was 5%; with `Clc1ccc(Nc2nc(Nc3ccc(Cl)cc3)nc(N3CCOCC3)n2)cc1`, 11%; with `Cc1ccc(C)n1-c1ccc(Cl)c(O)c1`, 41%.
As for `CC(=O)c1cccc(NC(=O)/C(=C/c2ccc(Br)cc2)NC(=O)c2ccccc2)c1`, the inhibition was 6%.
For the compound `CCOc1ccc(NC(=S)NC(=O)/C=C/c2ccc(OC)c(OC)c2)c([N+](=O)[O-])c1`, the inhibition was 2%.
With `COc1ccc(OC)c(/C=C2\C(=O)NC(=S)N(c3ccc(Br)cc3)C2=O)c1` the figure was 12%; with `CC1=NN(c2ccc(S(N)(=O)=O)cc2)C(=O)/C1=C\c1ccc(-c2ccc(C)c(Cl)c2)o1`, 53% (active).
With `COc1ccccc1NC(=O)c1ccc(CN(c2ccccc2)S(C)(=O)=O)cc1` the figure was 0%.
With `CCOCCOC(=O)C1=C(C)NC2=C(C(=O)CCC2)C1c1ccc(CC)cc1` (stereo not drawn) the figure was 12%.
With `Cc1ccc2nc(-c3ccc(NC(=S)NC(=O)c4ccccc4)cc3)oc2c1`, the inhibition is 58% (active).
With `Cc1cc(C)c2oc(-c3ccc(NC(=O)c4cccnc4)cc3O)nc2c1` the figure was 52% (active); with `Cc1ccc(C(=O)Nc2ccc3oc(-c4ccc(F)cc4Cl)nc3c2)cc1[N+](=O)[O-]`, 0%.
With `Cc1cccc(NC(=O)c2ncn[nH]2)c1C` the figure was 0%; with `Oc1ccc(Nc2nc(-c3ccc(Br)cc3)cs2)cc1`, 21%.
In the case of `Cc1ccc(OCCCNC(C)(C)C)c(C(C)(C)C)c1`, the inhibition was 62% (active).
The figure for `COc1cc(/C=C2\SC(N)=NC2=O)cc(Br)c1OC(=O)c1cccc2ccccc12` is 35%.
For `COc1ccc(/C=C2\SC(=S)N(Nc3ccccc3)C2=O)cc1OC`, the inhibition was 55% (active).
Regarding `O=C(COc1ccccc1Cl)Nc1cccc(NC(=O)c2cccc(Cl)c2)c1`, the inhibition is 38%.
As to `CC1(C)C(c2ccccc2)=NC(c2ccccc2F)=[N+]1[O-]`, the inhibition was 0%.
With `CC1CCN(C(=O)CCCN2C(=O)c3cccc4cccc(c34)C2=O)CC1` the figure was 56% (active).
